Many of the other results were omitted from the sample, so hits are more common in it than they were.
RmlCD inh mix: inhibitors of RmlC and RmlD coupled enzymes | RmlC/RmlD coupled enzyme inhibition, 384-well mixture HTS | 110,000 tested, 0.39% active | inhibition, % at 5.5 µM; in the data active = inhibition above about 30%, passing the limit was not always enough; inconclusive = no clear call, values can overlap the other calls
RT RNaseH block: inhibitors of HIV-1 reverse transcriptase RNase H. 65,000 tested, 1.9% active. inhibition, % at 10 µM. P04585. RT-RNase H RNA/DNA duplex cleavage, fluorescence. AID 565; in the data active = inhibition above about 50%
Of the large screens only hits and unclear results are named; the others gave an inactive call.

O=C1NC(c2ccccn2)Nc2sc3c(c21)CCC3 (centres undefined)	none
COC(=O)c1c(C)[nH]c(C(=O)CSc2ccc(Cl)cc2)c1C	none (no result: RT RNaseH block)
CCOc1cc(-c2cc(-c3ccc(C)cc3)nc(N)c2C#N)ccc1O	RmlCD inh mix 30 (no result: RT RNaseH block)
CCOC(=O)C1C(=O)NC(SC)=C(C#N)C1c1ccccc1F (centres undefined)	none
O=C(c1ccc2nc3ccccc3c(=O)n2c1)N1CCN(Cc2ccc3c(c2)OCO3)CC1	RmlCD inh mix 31 (no result: RT RNaseH block)
Cn1cccc1-c1nc2ccc(NC(=O)c3cccs3)cc2[nH]1	none
O=c1c(-c2ccc3c(c2)OCCO3)coc2c(CN3CCOCC3)c(O)ccc12	none
N#Cc1c(-c2ccccc2)cc(-c2ccco2)c(C#N)c1N	none (no result: RmlCD inh mix)
Cc1ccc2nc(NC(=O)Cn3cc4c(n3)CCCCC4)sc2c1	none
Cc1c(C#N)c2ccccc2n1CC(=O)NC(C)c1ccccc1 (centres undefined)	none (no result: RT RNaseH block)
N#Cc1cc2c(nc1SCC(=O)Nc1sc3c(c1C#N)CCC3)CCCCCC2	none (no result: RT RNaseH block)
O=C(c1ccccc1F)N1CCN(Cc2cccc(Cl)c2)CC1	none
CC(SCCc1ccccn1)C(=O)O (centres undefined)	none
COc1ccccc1N1CCN(C(=O)c2cc(-c3ccc(C)cc3)on2)CC1	none
COc1ccc(-n2ncc3c(N4CCN(c5cccc(C)c5C)CC4)ncnc32)cc1	RT RNaseH block 84 (no result: RmlCD inh mix)
Cc1cc(NC(=O)c2cc(-c3ccc4c(c3)OCO4)on2)n(-c2ccccc2)n1	RmlCD inh mix inconclusive, RT RNaseH block 55
CCN(CC)C(=O)c1sc2nc(-c3cccs3)cc(-c3cccs3)c2c1N	RT RNaseH block 52 (no result: RmlCD inh mix)
Cc1ccc(-c2nnn(CC(=O)Nc3ccc(S(=O)(=O)N4CCC(C)CC4)cc3)n2)cc1	none
CCOC(=O)N1CCC(N2C(=O)c3ccccc3C2Nc2ccc3c(c2)OCCO3)CC1 (centres undefined)	none
COc1nc(-c2ccccc2)ccc1-c1noc(-c2ccccc2)n1	none
COc1ccc2c3c(cccc13)NN=C2C	RT RNaseH block 57 (no result: RmlCD inh mix)
C=CCn1c(SCC(=O)NCc2ccco2)nc2sc3c(c2c1=O)CCCC3	none (no result: RT RNaseH block)
C=CCn1c(SCC(=O)Nc2nccs2)nnc1-c1cc2cccc(OC)c2o1	RT RNaseH block 53
CCn1cc(C(=O)NCc2ccco2)c(=O)c2cc(S(=O)(=O)N3CCCCCC3)ccc21	none
COc1cccc2cc(C(C)=O)c(=O)oc12	none
CCOC(=O)CSc1nc2ccccc2n1CC(=O)N(C(C)C)C(C)C	none
COC(=O)c1ccc2c(c1)N(Cc1nc(-c3cccc(Cl)c3)oc1C)C(=O)C1CCCN21 (centres undefined)	none (no result: RmlCD inh mix)
COc1ccc(-c2ccc(-c3noc(-c4ccccc4F)n3)c(OC)n2)cc1	RT RNaseH block 54
Cc1cc(NC(=O)CSc2nc3sc4c(c3c(=O)n2C)CCCC4)no1	none (no result: RmlCD inh mix)
Cn1ccnc1P(=S)(c1nccn1C)c1nccn1C	none
CCn1c(=O)c(C(=O)Nc2nc3ccccc3[nH]2)c(O)c2ccccc21	RT RNaseH block 75
COc1ccc(C(=O)NC(=S)Nc2cccc(Cl)c2N2CCOCC2)cc1[N+](=O)[O-]	none (no result: RT RNaseH block)
COC(=O)C(Cc1ccccc1)NS(=O)(=O)c1ccc(F)cc1Br (centres undefined)	none (no result: RT RNaseH block)
COc1ccc(C2C=C(c3ccccc3)Nc3nc(NC(C)=O)nn32)cc1 (centres undefined)	RmlCD inh mix 40 (no result: RT RNaseH block)
Clc1ccc(-c2nn3c(Cn4cnc5ccccc54)nnc3s2)c(Cl)c1	RT RNaseH block 71 (no result: RmlCD inh mix)
CCCc1cc(-n2ccnc2C)n2c(nc3ccccc32)c1C#N	none (no result: RmlCD inh mix)
Cc1ccc(-c2nnn(CC(=O)NCC3CC3)n2)o1	none (no result: RT RNaseH block)
O=C1c2ccccc2CC1Sc1nnc(-c2ccncc2)o1 (centres undefined)	none
COc1ccc(F)cc1CN1CCN(c2cc(C)nc3c4c(C)cc(C)nc4nn23)CC1	RmlCD inh mix 50
COc1cccc2cc3c(=O)n(-c4ccccc4)nc-3oc12	RT RNaseH block 53
Cc1cc(C)nc(SCc2nnc(SCC(=O)Nc3cc(C(F)(F)F)ccc3Cl)o2)n1	none
Cn1nnnc1SCC1=C(C(=O)O)N2C(=O)[C@@H](NC(=O)[C@H](O)c3ccccc3)[C@H]2SC1	RT RNaseH block 61
N#CC1=C2SCN(Cc3ccccc3)CN2C(=O)CC1c1ccccc1F (centres undefined)	RT RNaseH block 61
COc1ccc(C2C=C(c3ccccc3)Nc3nnnn32)cc1 (centres undefined)	none
O=C(Nc1cccc(-c2nc3ccccc3[nH]2)c1)c1cccc(NC(=O)c2ccco2)c1	RT RNaseH block 64
COc1ccc(Cn2c(CCCO)nc3ccccc32)cc1OC	none
OCOCCCn1c(C2CCCN2c2nc(-c3ccc(F)cc3)cs2)nc2cc(Cl)c(N3CCCCC3)cc21 (centres undefined)	none (no result: RT RNaseH block)
Cc1cc(NC(=O)CSc2nc(C3CCCCC3)nc3ccccc23)no1	none
CC1=C(CC[C@@H](C)CO)OC2CC3C4CCC5CC(O)CCC5(C)C4CC(=O)C3(C)C12 (some centres undefined)	none (no result: RT RNaseH block)
Cc1cc(=O)oc2cc(OC(C)C)ccc12	none
COC(=O)CSc1nc2cc(C)ccc2cc1C#N	none
O=C(CSc1nc2ccccc2o1)NCCOc1ccccc1	none
O=c1cc(CN2CCN(c3ccccc3)CC2)c2c(ccc3ccccc32)o1	none
CCOC(=O)c1sc(NC(=O)CSc2nc3c(cc2C#N)CCC3)c(C#N)c1C	none (no result: RmlCD inh mix)
COc1ccc(C(=O)c2ccc(OC)c3cccc(O)c23)cc1OC	none (no result: RT RNaseH block)
COc1ccc(CNC(=O)CCCCCn2c(SCC#N)nc3cc4c(cc3c2=O)OCO4)cc1	RT RNaseH block 57
Cc1ccc(N=c2ssnc2Cl)cc1	none (no result: RT RNaseH block)
Cc1cc(C)cc(OCC(=O)Nc2ccccc2C(=O)NCc2ccco2)c1	RT RNaseH block 60
CS(=O)CSc1nc2c(cc1C#N)CCCC2 (centres undefined)	none
C/C(=C\C(=O)OCCCCCCCCC(=O)O)C[C@@H]1OC[C@H](C[C@@H]2O[C@H]2[C@@H](C)[C@H](C)O)[C@@H](O)[C@H]1O	none (no result: RT RNaseH block)
O=C(Nc1ccc(Cl)c(C(F)(F)F)c1)[C@@H]1CC=C[C@@H]2CCN(Cc3ccc(Cl)c(Cl)c3)C(=O)[C@@H]21	none (no result: RT RNaseH block)
COc1ccc2cc3cc(C(=O)NCc4ccco4)oc3nc2c1	none (no result: RT RNaseH block)
O=C(Nc1ccc2c(c1)OCCO2)C1CCCN(S(=O)(=O)c2cnc[nH]2)C1 (centres undefined)	none
COCCNC(=O)c1cc2c(=O)n3cccc(C)c3nc2n(Cc2ccncc2)c1=N	RmlCD inh mix 40
Cc1nc2sccn2c1-c1nc(C2CC2)c(C(=O)c2ccc3c(c2)NC(=O)CO3)s1	none (no result: RmlCD inh mix)
O=C(Cc1ccccc1)NC(NCCc1ccccc1)C(Cl)(Cl)Cl (centres undefined)	none (no result: RT RNaseH block)
Cc1ccc(Cn2c(=S)[nH]c3ccc(N4CCOCC4)cc3c2=O)o1	RT RNaseH block 64
Cc1cccc(CN2C[C@]34CC[C@@H](C[C@@H]3S2(=O)=O)O4)c1	none (no result: RT RNaseH block)
CCOC(=O)N1CCC(N2C(=O)c3ccccc3C2Nc2ccc3c(C)cc(=O)oc3c2)CC1 (centres undefined)	RmlCD inh mix 89
COc1ccc2cc3cc(C(=O)Nc4ccccc4N4CCN(C)CC4)oc3nc2c1	none
CCOC(=O)c1c(-c2ccco2)csc1N	RT RNaseH block 56
CC1CN(S(=O)(=O)c2cccc(C(=O)OCc3cc(=O)oc4cc(O)ccc34)c2)CC(C)O1 (centres undefined)	RmlCD inh mix 82
O=C(Nc1ccc2nc(-c3ccc(Br)o3)[nH]c2c1)c1ccco1	RT RNaseH block 55

Assay outcomes: PubChem BioAssay, several laboratories
